# Measured values as given in PubChem BioAssay (NCI).
# About 79,000 compounds went through this panel and 15% of them were active in at least one assay; those are over-represented in the sample as a whole. Calls of active or inactive are those of the source. No stated cut-off is given here; in the data, active means growth inhibition above about 70%; inactive means the rest.
# How the values were obtained:
# [1] = NCI Yeast Anticancer Drug Screen. Data for the rad50 strain (AID 155);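 further: 0% = growth of vehicle-only cultures of the same strain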; conditions: S. cerevisiae rad50 strain growth inhibition; at 50.0 µM; active compounds read high
# How it was run: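 Growth of the mutant yeast was measured after compound exposure and referenced to vehicle-treated cultures.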
# [2] = NCI Yeast Anticancer Drug Screen. Data for the mec2-1 strain (AID 157); conditions: S. cerevisiae mec2-1 strain, at 50.0 µM, active compounds read high
# How it was run: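 Readout is yeast growth inhibition, normalised to vehicle-treated controls, in the mec2-1 strain exposed to compound.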
# [3] = NCI Yeast Anticancer Drug Screen. Data for the sgs1 mgt1 strain (AID 161);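 further: 0% = growth of cultures given vehicle only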; conditions: S. cerevisiae sgs1 mgt1 strain, at 50.0 µM, active compounds read high
# How it was run: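 Compounds are added to genetically altered yeast, and growth is compared with cultures given vehicle alone to give percent inhibition.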
# [4] = NCI Yeast Anticancer Drug Screen. Data for the cln2 rad14 strain (AID 165);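 further: 0% = growth equal to vehicle treated cultures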; conditions: S. cerevisiae cln2 rad14 strain, at 50.0 µM, active compounds read high
# How it was run: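 Relative to vehicle controls, growth inhibition of compound-treated cln2 rad14 yeast was recorded.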
# [5] = NCI Yeast Anticancer Drug Screen. Data for the bub3 strain (AID 167); conditions: S. cerevisiae bub3 mutant strain, at 50.0 µM, active compounds read high
# How it was run: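 Whole-cell yeast assay. The mutant strain was incubated with compounds, and growth inhibition was determined by comparison with vehicle-treated cells.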
# [6] = NCI Yeast Anticancer Drug Screen. Data for the mlh1 rad18 strain (AID 175); conditions: S. cerevisiae mlh1 rad18 strain growth inhibition; at 50.0 µM; active compounds read high
# How it was run: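 Test agents were incubated with a yeast strain of defined genotype (DNA damage repair defect). Inhibition of growth was derived by comparison with vehicle-exposed cultures.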
SMILES,growth inhibition [1],growth inhibition [2],growth inhibition [3],growth inhibition [4],growth inhibition [5],growth inhibition [6]
CN(C)CCCSc1n[nH]c(=O)[nH]c1=O,6.4% (inactive),2.5% (inactive),-11.3% (inactive),-19.7% (inactive),1.6% (inactive),-10.1% (inactive)
CCOC(=O)c1cn(C)c2c1C(=O)C(C(=O)OCC)CC(=O)N2 (configuration not stated),-4.55% (inactive),-4.15% (inactive),-11.6% (inactive),-53.6% (inactive),-6.4% (inactive),-8.25% (inactive)
COc1ccc(N2C(=O)CSC2c2c[nH]c3ccccc23)cc1 (configuration not stated),-39.2% (inactive),-43.5% (inactive),-49.6% (inactive),-16.1% (inactive),-44% (inactive),-47% (inactive)
COc1ccc(N2C(=O)C3c4[nH]c5ccc(C)cc5c4C4CCC(C)CC4C3C2=O)cc1 (configuration not stated),-24.2% (inactive),-0.6% (inactive),1.65% (inactive),-6.9% (inactive),-13.3% (inactive),-4.55% (inactive)
C/C(=N\NS(=O)(=O)c1ccc(N)cc1)c1ccc(C)cc1C,-12.9% (inactive),-19.6% (inactive),0.8% (inactive),-5.25% (inactive),-28.6% (inactive),-16.5% (inactive)
CCCCn1c(=O)c2c(ncn2C)n(C)c1=O,16.8% (inactive),16.6% (inactive),9.75% (inactive),-9.25% (inactive),-2.45% (inactive),6.2% (inactive)
CC(C)(C)N(OC(=O)c1ccc(C#N)cc1)c1ccccc1,15.4% (inactive),11.6% (inactive),3.55% (inactive),7.75% (inactive),4.2% (inactive),3.35% (inactive)
COC(O)C(=O)c1c2c(cc3c1CCC3)CCC2 (configuration not stated),29.1% (inactive),45.8% (inactive),39.3% (inactive),12.3% (inactive),21.1% (inactive),21% (inactive)
Cn1cc(NC(=O)c2cc(NC(=O)CCCCCC(=O)Nc3cc(C(=O)Nc4cc(C(=O)NCCC(=N)N)n(C)c4)n(C)c3)cn2C)cc1C(=O)NCCC(=N)N,-14.1% (inactive),-14.9% (inactive),-17.6% (inactive),-1.35% (inactive),-24.4% (inactive),-3.6% (inactive)
CC(=O)OCC1OC(OCCCc2ccccc2)C(OC(C)=O)C(OC(C)=O)C1OC(C)=O (configuration not stated),21% (inactive),5.5% (inactive),6.45% (inactive),-47.9% (inactive),-65.9% (inactive),24.9% (inactive)
CC1CCC2C(C)C3C(CC4C5CC=C6CC(O)CCC6(C)C5CCC43C=O)N2C1 (configuration not stated),30.3% (inactive),19.9% (inactive),24.9% (inactive),16.6% (inactive),3.9% (inactive),19.4% (inactive)
CC1OC(=O)c2cc3ccccc3cc2O1 (configuration not stated),-8% (inactive),-6.15% (inactive),5.95% (inactive),-31.1% (inactive),-19.2% (inactive),-0.45% (inactive)
CC(=O)Nc1cccc(C)n1,-17.8% (inactive),-3.2% (inactive),1.6% (inactive),-71.8% (inactive),-0.95% (inactive),1.7% (inactive)
C1CCc2nc3c(nc2C1)CCCC3,9.75% (inactive),1.6% (inactive),1.7% (inactive),-9.65% (inactive),-0.5% (inactive),7% (inactive)
C/C=C1/CN2CCc3c([nH]c4ccccc34)C2CC1C(Cc1c[n+]2c(c3[nH]c4ccccc4c13)CC1C(C(=O)OC)=COC(C)C1C2)C(=O)OC (configuration not stated),13.4% (inactive),-25.6% (inactive),-21.4% (inactive),17.1% (inactive),-22.2% (inactive),-12.3% (inactive)
O=C1C=CC(=O)C1,16% (inactive),-7.95% (inactive),3.15% (inactive),-0.3% (inactive),5.65% (inactive),-3.75% (inactive)
CN(c1ccccc1)c1cc2c(cc1[N+](=O)[O-])no[n+]2[O-],97.8% (active),98.7% (active),98.3% (active),98% (active),98.2% (active),98.8% (active)
O=C(NC(=S)Nc1cccc2ccccc12)c1ccccc1F,30.9% (inactive),15.1% (inactive),37.1% (inactive),5.3% (inactive),44% (inactive),28.4% (inactive)
CCN(CC)C1CCC(C2c3cc4c(cc3OC(N3CCOCC3)C2C)OCO4)CC1 (configuration not stated),-11.1% (inactive),-18.4% (inactive),-22.8% (inactive),-63% (inactive),7.95% (inactive),-22.4% (inactive)

SMILES,growth inhibition [1],growth inhibition [2],growth inhibition [3],growth inhibition [4],growth inhibition [5],growth inhibition [6]
CC(C)OC(=O)C1CCC(=O)N1 (configuration not stated),12.1% (inactive),-6.25% (inactive),-7.4% (inactive),-84.1% (inactive),19% (inactive),-20.4% (inactive)
CCC[C@H](C)[C@H]1NC(=O)[C@@H](NC(=O)[C@@H](CC(C)C)N(C)C(=O)C2CCCN2C(=O)[C@H](C)O)[C@@H](C)OC(=O)[C@H](CC(C)C)N(C)C(=O)[C@@H]2CCCN2C(=O)[C@H](CC(C)C)NC(=O)[C@@H](C)C(=O)[C@H](C(C)C)OC(=O)C[C@@H]1O (some centres not stated),21.2% (inactive),9.35% (inactive),-5.9% (inactive),26.3% (inactive),-20.9% (inactive),-54% (inactive)
Cc1nc(N)nc(-c2ccccc2)c1N=Nc1ccccc1Br,5.55% (inactive),0.15% (inactive),4.4% (inactive),-6.95% (inactive),-0.85% (inactive),11.8% (inactive)
O=C1C(=O)c2ccccc2C(O)=C1CN(CCO)CCO,10.8% (inactive),19.8% (inactive),24.2% (inactive),-8.25% (inactive),23.4% (inactive),26.2% (inactive)
N#C/C(=N\NC(=O)c1ccncc1)c1ccc(Cl)cc1,-3% (inactive),3.6% (inactive),3.75% (inactive),-30.2% (inactive),-9.75% (inactive),4.65% (inactive)
CC1CCC(NC2=NCCO2)C(C)C1 (configuration not stated),-20.4% (inactive),0.4% (inactive),-3.85% (inactive),-29.4% (inactive),-14.1% (inactive),-3.35% (inactive)
CC1(C)OC(=O)N=C1c1ccc(Cl)cc1,-20.2% (inactive),-10% (inactive),-19.8% (inactive),12.5% (inactive),-20% (inactive),-12.2% (inactive)
COCCOC(=O)c1ccccc1Cl,23.7% (inactive),15.6% (inactive),16.3% (inactive),8.8% (inactive),7.1% (inactive),22.4% (inactive)
COc1ccc(C23OC2Oc2cc(OC4CCCCO4)ccc2C3=O)cc1 (configuration not stated),10.1% (inactive),-8.45% (inactive),-6.25% (inactive),-6.4% (inactive),0.35% (inactive),2.55% (inactive)
CC(=O)C1C(=O)C(=O)N(c2ccc(F)cc2)C1=O (configuration not stated),-17.4% (inactive),-15.5% (inactive),-5.4% (inactive),-6.95% (inactive),-25.9% (inactive),-27.3% (inactive)
CCOc1ccc(Nc2nc(C)c(C(=O)CC(=O)C(=O)Nc3ccc(C(C)C)cc3C(C)C)s2)cc1,-31.2% (inactive),10.1% (inactive),5.45% (inactive),-14.8% (inactive),-20% (inactive),-38.4% (inactive)
COc1nc(SC)nc2[nH]ccc12,-1% (inactive),9.75% (inactive),-4.2% (inactive),-6.6% (inactive),-6.35% (inactive),-9.1% (inactive)
O.O.O=c1cc(Cl)[nH]c(=O)[nH]1.[NH2-].[NH2-].[Pt+4],-21.9% (inactive),-18.1% (inactive),-2.4% (inactive),-47.6% (inactive),2.65% (inactive),35.7% (inactive)
COP(=O)(OC)C(NC(=O)C(F)(F)F)(c1ccccc1)C(F)(F)F (configuration not stated),-28.1% (inactive),-7.25% (inactive),-37.2% (inactive),-8% (inactive),-16.9% (inactive),-28.7% (inactive)
CC1(C)CCCc2c(-c3ccccc3)cc3c4ccccc4cc[n+]3c21,-8.5% (inactive),-5.55% (inactive),-14.6% (inactive),-21.6% (inactive),-5% (inactive),-14.1% (inactive)
COc1ccc2c(c1)[n+]([O-])c(/C(C)=N/NC(=O)c1ccccc1O)c(C)[n+]2[O-],16.2% (inactive),-3.9% (inactive),9.45% (inactive),-106% (inactive),-3.35% (inactive),0.7% (inactive)
CC(=O)OCC(C)(C)C(OC(C)=O)C(C)C (configuration not stated),16.1% (inactive),0.75% (inactive),13.8% (inactive),-46.8% (inactive),-0.5% (inactive),11.2% (inactive)
Nc1ncnc2nc(-c3ccc(C(=O)c4cccc([N+](=O)[O-])c4)cc3)[nH]c12,1.85% (inactive),6.35% (inactive),-7.5% (inactive),-5.4% (inactive),14.6% (inactive),-13.2% (inactive)
